# Reference: PubChem BioAssay
# Calls of active or inactive are those of the source. Unless noted, how the calls were made is not given here.
# Columns and labels:
# [1] = kinase inhibitors against Plasmodium liver-stage infection, cell-based, known kinase inhibitor set, luminescence, hepatoma host viability (AID 624392); settings: Plasmodium liver stage in hepatoma cells, luciferase luminescence, concentration not given here; liver cell % of control: measured here: host liver cell viability; parasite % of control: stronger effect = lower value;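 further: infected cells incubated roughly two days before readout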
# [2] = test system: Neuropilin-2 / VEGF-C interaction (human); assay: inhibitors of NRP2–VEGF-C binding, biochemical, microplate binding format, z-score (AID 743281); settings: microplate NRP2/VEGF-C binding assay
# [3] = test system: Hepatitis C virus NS3 helicase; assay: HCV NS3 helicase inhibitors, primary screen, biochemical, fluorescence polarization, LOPAC1280 library (AID 687035; in the data active means inhibition above about 37%); settings: Purified HCV NS3 helicase, Cy5-dT15 ssDNA binding fluorescence polarization; stronger effect = higher value; concentration not given here
# [4] = Cy5 fluorescence quenching or enhancement artefacts, artefact control for HCV NS3 helicase inhibitor project, biochemical, LOPAC1280 (AID 687037); settings: Cy5-DNA-NS3h complex fluorescence interference counterscreen
# [5] = Cy5 fluorescence interference with SSB-bound oligo, artefact control for HCV NS3 helicase inhibitor project, biochemical, NIH Clinical Collection, E. coli SSB (AID 743268)
# [6] = test system: Hepatitis C virus NS3 helicase; assay: HCV NS3 helicase inhibitors, primary screen, biochemical, fluorescence polarization, NIH Clinical Collection (AID 743270); settings: NS3 helicase binding to Cy5-dT15 DNA, stronger effect = higher value, concentration not given here
# [7] = molecular target: Single-stranded DNA-binding protein (Escherichia coli (strain K12)) (UniProt P0AGE0); assay: E. coli SSB displacement from DNA, counter-screen for HCV NS3 helicase inhibitor project, biochemical, fluorescence polarization, NIH Clinical Collection (AID 743271; in the data active means inhibition above about 28%); settings: stronger effect = higher value, concentration not given here
# [8] = fluorescence interference in NS3h assay format, artefact control for HCV NS3 helicase inhibitor project, biochemical, NIH Clinical Collection (AID 743272); settings: fluorescence interference counterscreen, stronger effect = lower value;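 further: HCV NS3 helicase with a Cy5 labelled single stranded DNA probe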
structure (smiles),measurement,setting,value
CCN1C(=O)CC(c2ccccc2)N(C2CCCC2)c2nc(Nc3ccc(C(=O)NC4CCN(C)CC4)cc3OC)ncc21 (stereo unspecified),liver cell % of control,[1],94.4%
same,parasite % of control,[1],83.8% (inactive)
O=C1NCCC(=NNc2cccnc2)c2c1[nH]c1ccc(Cl)cc21,liver cell % of control,[1],99.3%
same,parasite % of control,[1],133% (inactive)
CN(c1ccc(OC(F)(F)F)cc1)c1cc(-c2cccc(C(N)=O)c2)ncn1,liver cell % of control,[1],99.1%
same,parasite % of control,[1],107% (inactive)
O=C(Nc1cccc(-c2csc(Nc3ccc(Cl)cc3)n2)c1)c1cc([N+](=O)[O-])cc(C(F)(F)F)c1,liver cell % of control,[1],95.1%
same,parasite % of control,[1],192% (inactive)
O=C(Nc1ccc(-c2csc(Nc3ccc(Cl)cc3)n2)cc1)c1ccccc1,liver cell % of control,[1],103%
same,parasite % of control,[1],110% (inactive)
C=CC(=O)Nc1ccc(N(C)c2ccnc(Nc3ccc(N4CCN(C)CC4)cc3)n2)cc1,liver cell % of control,[1],107%
same,parasite % of control,[1],27.8% (inactive)
COc1cc(C(=O)NC2CCN(C)CC2)ccc1Nc1ncc2c(n1)N(C1CCC(O)CC1)CCC(=O)N2C (stereo unspecified),liver cell % of control,[1],103%
same,parasite % of control,[1],180% (inactive)
CCN1CCN(Cc2ccc(NC(=O)c3cc(NC(=O)c4ccc5n[nH]nc5c4)cc(OC)c3)cc2C(F)(F)F)CC1,liver cell % of control,[1],101%
same,parasite % of control,[1],138% (inactive)
C=CC(=O)Nc1cccc(Oc2ccnc(Nc3ccc(N4CCN(C)CC4)cc3)n2)c1,liver cell % of control,[1],106%
same,parasite % of control,[1],162% (inactive)
NC(=O)c1cccc(-c2cnc(N)c(C(=O)c3cccnc3)n2)c1,liver cell % of control,[1],101%
same,parasite % of control,[1],179% (inactive)
CCN1CCN(Cc2ccc(NC(=O)c3ccc(C)c(NC(=O)c4nccnc4N)c3)cc2C(F)(F)F)CC1,liver cell % of control,[1],93.8%
same,parasite % of control,[1],155% (inactive)
Cc1ccc(C(=O)Nc2cccc(C(F)(F)F)c2)cc1NC(=O)c1ccno1,liver cell % of control,[1],103%
same,parasite % of control,[1],87.9% (inactive)
CCN1CCN(Cc2ccc(NC(=O)c3cc(NC(=O)c4cc(-c5ccc(OC)cc5)n[nH]4)cc(OC)c3)cc2C(F)(F)F)CC1,liver cell % of control,[1],90.4%
same,parasite % of control,[1],132% (inactive)
O=C(Nc1cccc(-c2csc(Nc3cccc(C(F)(F)F)c3)n2)c1)c1ccccc1,liver cell % of control,[1],97.7%
same,parasite % of control,[1],68.7% (inactive)
NC1=NC(=O)C(=Cc2ccc(-c3ccc(S(N)(=O)=O)cc3)o2)S1,liver cell % of control,[1],104%
same,parasite % of control,[1],97.3% (inactive)
Nc1ccc(-c2cnc(N)c(C(=O)c3cccnc3)n2)cn1,liver cell % of control,[1],97.9%
same,parasite % of control,[1],132% (inactive)
CS(=O)(=O)Nc1ccc(-c2ccc(C=C3SC(N)=NC3=O)o2)cc1,liver cell % of control,[1],105%
same,parasite % of control,[1],130% (inactive)
COc1cc(O)c2c(c1)oc(=O)c1c3cc(O)c(O)cc3oc21,liver cell % of control,[1],107%
same,parasite % of control,[1],36.8% (inactive)
O=C1NN(c2ccccc2)C(=O)C1=Cc1ccc(-c2ccc(Cl)cc2)o1,liver cell % of control,[1],98.7%
same,parasite % of control,[1],92.2% (inactive)
COc1ccc(CNc2nc(NCc3ccc(OC)cc3)c3ncn(C(C)C)c3n2)cc1,liver cell % of control,[1],107%
same,parasite % of control,[1],168% (inactive)
CO[C@H]1C=CO[C@@]2(C)Oc3c(C)c(O)c4c(O)c(c5c(c4c3C2=O)NC2(CCN(CC(C)C)CC2)N=5)=NC(=O)/C(C)=C\C=C[C@H](C)[C@H](O)[C@@H](C)[C@@H](O)[C@@H](C)[C@H](OC(C)=O)[C@@H]1C,outcome,[2],inactive
COCCCC/C(=N/OCCN)c1ccc(C(F)(F)F)cc1,inhibition,[3],-1% (inactive)
same,fluorescence ratio (interference),[4],1 (inactive)
O=C1CN(/N=C\c2ccc(-c3ccc([N+](=O)[O-])cc3)o2)C(=O)N1,inhibition,[3],-3% (inactive)
same,fluorescence ratio (interference),[4],1 (inactive)
COc1cc(NC(=O)c2ccc(N)nc2)cc(C(=O)Nc2cccc(C(F)(F)F)c2)c1,liver cell % of control,[1],97.9%
same,parasite % of control,[1],85% (inactive)
Cc1ccc2nc(CN(CCN(Cc3nc4ccc(C)cc4[nH]3)Cc3nc4ccc(C)cc4[nH]3)Cc3nc4ccc(C)cc4[nH]3)[nH]c2c1,inhibition,[3],0% (inactive)
same,fluorescence ratio (interference),[4],1 (inactive)
CN(C)C1=NC(=O)C(=Cc2ccc(-c3ccc(S(N)(=O)=O)cc3)o2)S1,liver cell % of control,[1],99.8%
same,parasite % of control,[1],84.6% (inactive)
CC/C(O)=N/S(=O)(=O)c1ccc(-c2c(-c3ccccc3)noc2C)cc1,fluorescence ratio,[5],1.03 (inactive)
same,inhibition,[6],-1.97% (inactive)
same,inhibition,[7],-2.76% (inactive)
same,fluorescence ratio,[8],1.01 (inactive)
Nc1ncnc2c1c(I)cn2[C@@H]1C[C@H](N)[C@@H](O)[C@H]1O,inhibition,[3],-1% (inactive)
same,fluorescence ratio (interference),[4],0.9 (inactive)
NS(=O)(=O)c1ccc(-c2ccc(C=C3NC(=S)NC3=O)o2)cc1,liver cell % of control,[1],98.7%
same,parasite % of control,[1],100% (inactive)
CCN1C(=O)CC(C(C)C)N(C2CCCC2)c2nc(Nc3ccc(C(=O)NC4CCN(C)CC4)cc3OC)ncc21 (stereo unspecified),liver cell % of control,[1],102%
same,parasite % of control,[1],87.6% (inactive)
CCN1CCN(Cc2ccc(NC(=O)c3ccc(C)c(NC(=O)c4c[nH]c5cc(C(F)(F)F)ccc5c4=O)c3)cc2C(F)(F)F)CC1,liver cell % of control,[1],45.6%
same,parasite % of control,[1],4.19% (active)
CO/N=C(/C(=O)N[C@@H]1C(=O)N2C(C(=O)O)=C(CSc3nc(=O)c(O)nn3C)CSC12)c1csc(N)n1 (stereo partly specified),inhibition,[3],-2% (inactive)
same,fluorescence ratio (interference),[4],1 (inactive)
COc1cc(C(=O)NC2CCN(C)CC2)ccc1Nc1ncc2c(n1)N(CCc1ccccc1)CCC(=O)N2C,liver cell % of control,[1],98.4%
same,parasite % of control,[1],343% (inactive)
CCOC(=O)N1CCN(/[N+]([O-])=N\Oc2ccc([N+](=O)[O-])cc2[N+](=O)[O-])CC1,inhibition,[3],-3% (inactive)
same,fluorescence ratio (interference),[4],1.1 (inactive)
CCN1CCN(Cc2ccc(NC(=O)c3ccc(C)c(NC(=O)C(=O)c4c[nH]c5ccccc45)c3)cc2C(F)(F)F)CC1,liver cell % of control,[1],69.8%
same,parasite % of control,[1],99.9% (inactive)
O=C(O)COCCN1CCN([C@@H](c2ccccc2)c2ccc(Cl)cc2)CC1,inhibition,[6],-1.98% (inactive)
same,inhibition,[7],-1.64% (inactive)
same,fluorescence ratio,[8],0.95 (inactive)
C=CCc1cccc(/C=N\NC(=O)CN2CCN(Cc3ccccc3)CC2)c1O,inhibition,[3],1% (inactive)
same,fluorescence ratio (interference),[4],0.9 (inactive)
CC(C)ON([C@@H](C(=O)NO)C(C)C)S(=O)(=O)c1ccc(-c2ccccc2)cc1,inhibition,[3],-1% (inactive)
same,fluorescence ratio (interference),[4],0.9 (inactive)
Fc1cccc(/C=N\N=C/c2cccc(F)c2)c1,inhibition,[3],-2% (inactive)
same,fluorescence ratio (interference),[4],1 (inactive)
CC(=O)N[C@H]1[C@H]([C@H](O)[C@H](O)CO)OC(C(=O)O)=C[C@@H]1O,inhibition,[3],2% (inactive)
same,fluorescence ratio (interference),[4],1 (inactive)
CN(C)c1nc2c(Br)c(Br)c(Br)c(Br)c2[nH]1,inhibition,[3],1% (inactive)
same,fluorescence ratio (interference),[4],1 (inactive)
COc1cc(NC(=O)c2nccnc2N)cc(C(=O)Nc2cccc(C(F)(F)F)c2)c1,liver cell % of control,[1],97.3%
same,parasite % of control,[1],84.9% (inactive)
Nc1ncc(-c2cccnc2)nc1C(=O)c1cccnc1,liver cell % of control,[1],98.8%
same,parasite % of control,[1],75.4% (inactive)
COc1ccc(-c2cc(C(=O)Nc3cc(OC)cc(C(=O)Nc4cccc(C(F)(F)F)c4)c3)[nH]n2)cc1,liver cell % of control,[1],93.9%
same,parasite % of control,[1],36.9% (inactive)
C=CC(=O)Nc1cccc(Oc2ccnc3[nH]ccc23)c1,liver cell % of control,[1],102%
same,parasite % of control,[1],56.9% (inactive)
NS(=O)(=O)c1ccc(-c2ccc(C=C3C(=O)Nc4ccccc43)o2)cc1,liver cell % of control,[1],99.7%
same,parasite % of control,[1],90.6% (inactive)
O=C(Nc1cccc(-c2csc(Nc3ccc(Cl)cc3)n2)c1)c1cccc(C(F)(F)F)c1,liver cell % of control,[1],97.6%
same,parasite % of control,[1],115% (inactive)
CCN1CCN(Cc2ccc(NC(=O)c3cc(NC(=O)c4cc5cccc(OC)c5o4)cc(OC)c3)cc2C(F)(F)F)CC1,liver cell % of control,[1],93.7%
same,parasite % of control,[1],89.9% (inactive)
CCC(C)Oc1cc(-c2ccnc(Nc3cccc(Cl)c3)n2)ccn1 (stereo unspecified),liver cell % of control,[1],58.3%
same,parasite % of control,[1],150% (inactive)
CO[C@H]1C=CO[C@@]2(C)Oc3c(C)c(O)c4c(O)c(c5c(c4c3C2=O)=NC2(CCN(CC(C)C)CC2)N=5)NC(=O)C(C)=CC=C[C@H](C)[C@H](O)[C@@H](C)[C@@H](O)[C@@H](C)[C@H](OC(C)=O)[C@@H]1C,fluorescence ratio,[5],0.96 (inactive)
same,inhibition,[6],-2.77% (inactive)
same,inhibition,[7],1.44% (inactive)
same,fluorescence ratio,[8],0.96 (inactive)
COc1cc(NC(=O)c2csc(-c3ccncc3)n2)cc(C(=O)Nc2cccc(C(F)(F)F)c2)c1,liver cell % of control,[1],95.7%
same,parasite % of control,[1],124% (inactive)
CC(C)CC(CO)Nc1nc(N(C)c2cccc(Cl)c2)c2ncn(C(C)C)c2n1 (stereo unspecified),liver cell % of control,[1],102%
same,parasite % of control,[1],114% (inactive)
COc1cc(NC(=O)c2nccn2C)cc(C(=O)Nc2cccc(C(F)(F)F)c2)c1,liver cell % of control,[1],91.3%
same,parasite % of control,[1],84.5% (inactive)
CC(=O)/C(C)=N\O,inhibition,[3],-1% (inactive)
same,fluorescence ratio (interference),[4],1.1 (inactive)
CO[C@H]1C=CO[C@@]2(C)Oc3c(C)c(O)c4c(O)c(c(/C=N/N5CCN(C6CCCC6)CC5)c(O)c4c3C2=O)NC(=O)C(C)=CC=C[C@H](C)[C@H](O)[C@@H](C)[C@@H](O)[C@@H](C)[C@H](OC(C)=O)[C@@H]1C,fluorescence ratio,[5],1.02 (inactive)
same,inhibition,[6],-3.56% (inactive)
same,inhibition,[7],9.91% (inactive)
same,fluorescence ratio,[8],1.01 (inactive)
